Screening data as filed in PubChem BioAssay.
BAZ2B inh: blocks human BAZ2B. Q9UIF8. AlphaScreen BAZ2B-H3K14Ac peptide displacement. Potency, µM (highest dose often 114 µM), for inactives: at the highest dose activity change, negative = inhibition, hits mostly inhibitors. actives 4.4% (n = 360,000); note: % is set by controls: 0 for no effect and ±100 for the full control effect; nearly all actives have a fitted effect of over 60% in size
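AlphaScreen displacement of biotin-H3(5-23)K14Ac peptide (50 nM final) from BAZ2B (50 nM final) in PBS pH 7.4, 0.01% Tween-20; complex preformed 30 min RT, then compounds (top 110 uM) 30 min RT, beads 20 min dark.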
JMJD2A Tudor inh: inhibitors of human JMJD2A Tudor domain. actives 4.4% (n = 390,000). AID 504339. Potency, µM (highest dose often 114 µM), for the others: top-dose activity change, negative = inhibition, hits mostly inhibitors. AlphaScreen JMJD2A-Tudor / H3K4me3 peptide binding. O75164; note: % is set by controls: 0 for no effect and ±100 for the full control effect; nearly all actives have a fitted effect of over 50% in size
Sfp PPTase inh: Sfp phosphopantetheinyl transferase inhibition; Biochemical Sfp PPTase activity, qHTS; Potency, µM, without a hit: largest response in the series, negative = inhibition, hits mostly inhibitors; actives 3.5% (n = 310,000); AID 1490;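 note: the enzyme is Sfp with the accession as filed and its product quenches rhodamine fluorescence; 0% = enzyme reaction without inhibitor and -100% = no enzyme wells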
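Sfp 15 nM + cpd, 15 min RT; start w/ rhodamine-CoA 5 uM, BHQ-2-YbbR 12.5 uM (final); 50 mM Hepes pH 7.6, 10 mM MgCl2, 0.01% NP-40, 0.01% BSA; read 525/598 nm at 0 and 30 min.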
L3MBTL1 inh: L3MBTL1 (human) inhibition; Q9Y468; AlphaScreen L3MBTL1–H3K9me1 peptide binding; Potency, µM (series often up to 57.1 µM), for the others: at the top dose activity, negative = inhibition, hits mostly inhibitors; actives 0.66% (n = 230,000); AID 485360; note: % is set by controls: 0 for no effect and ±100 for the full control effect; nearly all actives have a fitted effect of over 60% in size
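L3MBTL1 (50 nM) pre-complexed 30 min with biotinylated H3(1-15)K9me1 peptide (75 nM), then compounds added for 30 min at room temperature; AlphaScreen streptavidin donor/nickel chelate acceptor beads (10 ug/mL final) read after 30 min dark incubation.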
G9a inh: blocks human histone lysine methyltransferase G9a. Potency, µM (top dose mostly 102 µM), without a hit: at the top dose activity, negative = inhibition, most hits filed as inhibitors. AID 504332. G9a H3K9 monomethylation, AlphaScreen, 2 h. actives 8.8% (n = 350,000); note: % is set by controls: 0 for no effect and ±100 for the full control effect; nearly all actives have a fitted effect of over 75% in size
Target sequence (Q96KQ7 913-1193 limits assumed): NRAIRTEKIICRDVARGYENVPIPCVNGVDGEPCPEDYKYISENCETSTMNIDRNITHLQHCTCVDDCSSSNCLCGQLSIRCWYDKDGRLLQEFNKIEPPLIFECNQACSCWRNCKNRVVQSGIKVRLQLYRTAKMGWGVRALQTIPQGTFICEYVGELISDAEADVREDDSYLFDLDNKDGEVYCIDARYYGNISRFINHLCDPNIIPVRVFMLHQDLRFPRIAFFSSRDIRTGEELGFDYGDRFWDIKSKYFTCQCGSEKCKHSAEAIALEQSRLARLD
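Signal arises when biotinylated H3K9 peptide, once monomethylated, bridges streptavidin donor and antibody-captured acceptor beads. Enzyme at 20 nM was preincubated 15 min with test compounds; peptide 500 nM and SAM 20 uM then reacted for 2 h.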
HP1b chromo inh: HP1-beta chromodomain-methylated histone interaction inhibition; P83916; AlphaScreen HP1-beta / biotin-H3K9me3 peptide binding; Potency, µM (top dose mostly 114 µM), inactives show at the top dose activity change, negative = inhibition, usual class: inhibitors; actives 0.56% (n = 390,000); note: nearly all actives have a fitted effect of over 70% in size
Target sequence (P83916 whole entry, looked up): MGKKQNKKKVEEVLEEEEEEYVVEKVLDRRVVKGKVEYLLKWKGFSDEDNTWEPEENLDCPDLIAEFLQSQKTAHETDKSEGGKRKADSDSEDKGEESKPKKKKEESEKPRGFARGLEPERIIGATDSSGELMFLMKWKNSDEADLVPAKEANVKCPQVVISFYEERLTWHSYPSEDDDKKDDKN
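AlphaScreen: HP1-beta (50 nM) preformed 30 min with biotin-H3(1-18)K9me3 peptide (50 nM) in PBS pH 7.4, 0.01% Tween-20. Compound added for 30 min at RT, then streptavidin donor/nickel chelate acceptor beads (10 ug/mL) for 30 min.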
* hit, by the source's call; u = inconclusive; x = no result given; ! = repeats disagree; [ ] = dose if it differs, or a comment. Rows were chosen to be rich in hits. Some 12% of all compounds tested hit in one or more screens of this group. Calls come from the whole dose curve; as a rule, active = well fitted curve in the direction sought with a large enough effect; inconclusive = small, poorly fitted or top-dose-only effect, or another doubt; inactive = no such curve, though single readings can be large; an effect the other way counts as inactive or inconclusive. Potency is the fitted concentration of half-maximal effect.

SMILES	BAZ2B inh	JMJD2A Tudor inh	Sfp PPTase inh	L3MBTL1 inh	G9a inh	HP1b chromo inh
O=C(Cc1ccccc1)N1CCN(C2CCCC2)CC1	u	31.6µM*	89.1µM*	29.7%	-30.6%[2.33 µM]	-33.6%
O=C(NCCCCc1ccccc1)c1ccccc1Br	x	-1.3%	x	x	x	52.6%
O=C1NC(=S)SC1=Cc1ccc(N(CCCl)CCCl)cc1	x	31.6µM*	x	x	x	u
CCN1C(=O)NC(=O)/C(=C\c2cn(CC(=O)O)c3ccccc23)C1=O	-14.0%	x	2.4%	x	8.5%[2.33 µM]	x
CCCN1[C@@H]2C[C@@H](O)CC[C@@H]2C[C@H]1C(=O)OC	x	x	-4.0%	x	x	x
Cc1cc(/C=C2\C(=O)NC(=O)N(c3ccc(F)cc3)C2=O)c(C)n1-c1cccc(C(=O)O)c1	-36.5%	-25.9%	-15.8%	u	35.5µM*	6.5%
Cc1ccc(C(C)C)c(OCCn2c(=O)oc3ccccc32)c1	101.0%	60.8%	u	11.2%	41.0%	230.9%
Cc1[nH]c2c(C(F)(F)F)cccc2c1CCN	u	-26.8%	-0.3%	-8.7%[11.4 µM]	-23.6%[59 µM]	-7.0%
CCOc1ccc(C(C)=O)cc1Cc1c(O)[nH]c(=S)[nH]c1=O	4.4%	89.1µM*	44.7µM*	39.5%	x	u
O=C(O)Cc1cnc[nH]1	x	7.08µM*	50.1µM*	x	9.47µM*!	19.6%
COc1ccc(CCNc2nccn(-c3ccc(C)c(C)c3)c2=O)cc1OC	44.7µM*	-24.7%	x	x	u	u
CCOc1ccc(Nc2c(S(=O)(=O)c3ccc(C)cc3)cnc3ccc(F)cc23)cc1	-37.3%	-30.5%	x	x	10µM*	4.9%
CC(=O)O.CC(=O)O.[Cd]	x	x	25.1µM*	x	x	x
CC/C(=N\Nc1ccccc1)c1c(O)[nH]c(=O)[nH]c1=O	0.4%	-19.3%	6.0%	4.0%	44.7µM*	29.1%
COc1cc(CCN)ccc1O	9.3%	-6.9%	27.7%	-13.4%	-24.2%[59 µM]	61.5%
CC(N)[C@H](O)c1ccccc1 (stereo partly specified)	x	x	9.6%	x	x	x
Cn1cc(C(=O)C(=O)N[C@H]2CN3CCC2CC3)c2ccccc21	x	x	56.2µM*!	x	38.1%[59 µM]	x
Cn1c(O)c(C(=O)c2ccccc2Cl)c(=O)n(C)c1=O	x	89.1µM*	-23.8%	1.2%	u	17.7%
CCC(Sc1ccccc1)C(=O)OC1CC2CCC(C1)N2C (stereo unspecified)	x	x	-25.6%	x	-1.2%[59 µM]	x
CCCCCn1c(=O)c(C(=O)Nc2cnccn2)c(O)c2ccccc21	13.9%	44.7µM*	15.7%	6.1%	x	8.9%
Cc1cc(C)cc(N2C(=O)NC(=O)/C(=C/c3cccn3-c3ccc(Cl)cc3)C2=O)c1	-9.7%	-2.8%	50.1µM*	-8.3%	31.6µM*	40.9%
CC(=O)[C@@H]1CC[C@H]2[C@@H]3CC[C@@H]4CC(=O)CC[C@]4(C)[C@H]3CC[C@]12C	x	x	7.6%	x	25.7%[59 µM]	x
Cc1cc(/C=C2/C(=O)NC(=O)N(C)C2=O)c(C)n1-c1ccccc1	-12.6%	-26.7%	-0.2%	-1.3%	u	49.0%
O=[N+]([O-])c1ccc(-c2ccccc2)c([As](=O)(O)O)c1	u	-19.0%	-15.8%	3.9%	12.6µM*	50.6%
CO/C1=C\C(C)=C\[C@@H](C)[C@@H](O)[C@@H](C)C/C(C)=C/C=C/[C@H](OC)[C@@H]([C@@H](C)[C@@H](O)[C@H](C)[C@@]2(O)C[C@@H](O)[C@H](C)C(C(C)C)O2)OC1=O (stereo partly specified)	x	x	-5.4%	x	x	x
SMILES	BAZ2B inh	JMJD2A Tudor inh	Sfp PPTase inh	L3MBTL1 inh	G9a inh	HP1b chromo inh
Cc1ncc(CN2CC=C(c3ccccc3)CC2)c(N)n1	x	x	-17.7%	x	x	x
CCOP(=S)(OCC)SCn1c(=O)oc2cc(Cl)ccc21	x	x	56.2µM*	x	x	x
CN1c2ccccc2C(NCCCCCCC(=O)O)c2ccc(Cl)cc2S1(=O)=O (stereo unspecified)	x	x	u	x	-1.6%[12.7 µM]	x
Cc1ccc(N2C(=O)NC(=O)C(CCc3ccccn3)(Cc3ccc(F)cc3)C2=O)cc1 (stereo unspecified)	-14.8%	5.1%	15.1%	-2.8%	-0.8%	39.2%
COc1cc(CC(=O)OCC2=C[C@H]3[C@@H]4C(C)(C)[C@]4(OC(C)=O)[C@H](OC(=O)Cc4ccccc4)[C@@H](C)[C@]3(O)[C@@H]3C=C(C)C(=O)[C@@]3(O)C2)ccc1O	x	x	-2.1%	x	u	x
COc1cc(CN2CC3CC(C2)c2cccc(=O)n2C3)cc(OC)c1OC (stereo unspecified)	79.4µM*	-28.2%	-4.3%	x	-11.4%[12.7 µM]	2.5%
CC(=O)c1ccc(OC(C)C)c(Cc2c(O)[nH]c(=S)[nH]c2=O)c1	-12.5%	0.3%	22.4µM*	12.9%	x	26.2%
Fc1ccc2c(c1)nnn2C1CCN(Cc2nnnn2CCc2ccccc2)CC1	u	-22.2%	-7.2%	-2.1%	50.1µM*	27.4%
COc1ccc(C[C@@H]2NC[C@H](O)[C@@H]2OC(C)=O)cc1	x	x	9.1%	x	10.5%[21.5 µM]	x
CN1c2ccc([N+](=O)[O-])cc2CC2(C(=O)NC(=O)N(c3ccccc3)C2=O)C1c1ccccc1 (stereo unspecified)	-36.1%	-35.3%	29.7%	-3.5%	-10.3%[59 µM]	-8.0%
O=C(N/N=C\C1C(=O)NC(=S)N(c2ccccc2)C1=O)c1ccc(O)cc1 (stereo unspecified)	25.1µM*	79.4µM*	-7.5%	x	8.91µM*	22.4%
Cc1noc(C)c1C(=O)N1CCC2(CCCN(CC(C)C)C2)CC1	x	x	4.0%	x	7.0%[12.7 µM]	x
O=c1[nH]c(=O)n(Cc2ccco2)c(O)c1/C=N/N1CCCCCC1	-7.7%	-13.2%	-18.9%	-11.6%	u	7.0%
CN(C)c1ccc(C=C(C#N)C#N)cc1	-21.2%	-17.9%	21.1%	7.0%	6.9%[59 µM]	27.6%
COC(=O)CSC1=NN1c1cc(C)nc(N)n1	1.8%	-9.2%	-6.8%	6.1%	50.1µM*	49.3%
N#CC(=Cc1ccc(O)c(O)c1)C(N)=S	x	x	x	x	5.01µM*	x
CCc1c(C)nc(N)nc1N1N=C1SCC(=O)OC	-11.1%	-19.6%	22.1%	6.4%	22.4%[12.7 µM]	0.4%
CCCCn1c(O)c(/C=N/NC(=O)c2ccncc2)c(=O)[nH]c1=O	u	u	-5.0%	-1.9%	x	41.0%
O=C(O)CCn1cc(C=C2C(=O)NC(=S)NC2=O)c(-c2cccc(Cl)c2)n1	u	50.1µM*	22.4µM*	-18.1%	2.51µM*	2.7%
COC1C(OC(=O)c2ccc(C)[nH]2)C(O)C(Oc2ccc3c(O)c(NC(=O)c4ccc(O)c(CC=C(C)C)c4)c(=O)oc3c2Cl)OC1(C)C (stereo unspecified)	u	50.1µM*	9.2%	-7.7%	x	u
